tim10-1 inh = inhibits growth of tim10-1 mutant yeast. S. cerevisiae tim10-1 ts strain growth, BacTiter-Glo, 24 h. inhibition, % at 20 µM. 330,000 compounds, 2.2% hits;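 active means inhibition of at least 40%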;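 further: mutant grown at 25 °C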
NLRP3 yeast inh = inhibitors of NALP3 inflammasome in yeast. 330,000 compounds, 0.39% hits. Yeast reconstituted NLRP3/ASC/caspase-1, beta-gal luminescence, 24 h. AID 2825. inhibition, % at 10 µM;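 active means inhibition of 50% or more; inactive means inhibition below 50%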
TIM10 inh = inhibits growth of TIM10 yeast strain | S. cerevisiae TIM10 strain growth, BacTiter-Glo luminescence, 24 h | inhibition, % at 10 µM | 330,000 compounds, 1.4% hits | AID 463195;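 active means inhibition of 40% or more at the single tested concentration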;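 further: wild-type TIM10 isogenic control strain grown at permissive 25 °C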
tim23-1 inh = inhibits growth of tim23-1 mutant yeast | S. cerevisiae tim23-1 growth, BacTiter-Glo luminescence, 24 h | 330,000 compounds, 1.3% hits | AID 463212 | inhibition, % at 20 µM;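 active means growth inhibition of the mutant yeast at or above 50%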;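 further: temperature-sensitive mutant grown at 25 °C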
NALP1 inh = inhibitors of NALP1 inflammasome in yeast. S. cerevisiae NALP1/ASC/caspase-1 growth, X-gal OD620, 72 h. inhibition, % at 10 µM. 280,000 compounds, 0.61% hits; in the data active means inhibition mostly above about 24%, no sharp cut-off; inactive means mostly below about 32%
tim10-1 conf = tim10-1 yeast growth inhibition, confirmed. shares compounds with tim10-1 inh. S. cerevisiae tim10-1 ts strain growth, BacTiter-Glo, 24 h. inhibition, % at 20 µM. 7,400 compounds, 56% hits. AID 463213;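 active means inhibition of yeast growth at or above a set limit in either of two repeat tests at 20 µM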;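 further: tim10-1 mutant grown at permissive 25 °C to find synthetic lethal compounds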
Of the large screens only hits and unclear results are named; the others gave an inactive call (follow-up assays come after a bar, where shown). In the library only some 4% were active in any assay of this set; here they are far more common.

CCOC(=O)C1CCN(S(=O)(=O)c2cccc3nonc23)CC1	none
O=C(Oc1ccc(C(=S)N2CCOCC2)cc1)c1ccc([N+](=O)[O-])cc1[N+](=O)[O-]	none
COc1ccc2nc(NC(C)=O)sc2c1	none
CCCOc1cccc(NC(=O)c2c(-c3ccccc3)noc2C)c1	tim10-1 inh 41 | tim10-1 conf inactive
Cc1ccc(-c2nc3ccccn3c2NCc2ccc3c(c2)OCO3)cc1	tim10-1 inh 47.0 | tim10-1 conf inactive
Cc1ccccc1-c1nc2ccccc2[nH]1	none
Cc1ccc(C(=O)N/N=C(/CC(=O)c2cccs2)C(F)(F)F)cc1	tim10-1 inh 47 | tim10-1 conf 29
O=C(NCCCn1ccnc1)/C(=C\c1ccc(Br)cc1)NC(=O)c1ccccc1	none
O=C(CN1CCN(S(=O)(=O)c2ccc(Br)cc2)CC1)N/N=C/c1ccc(Br)s1	tim10-1 inh 43.6 | tim10-1 conf 36.0
COc1ccc(/C=N/Nc2cn[nH]c(=O)c2Cl)cc1	tim10-1 inh 42 | tim10-1 conf inactive
O=C(N/C(=C/c1ccc(Br)cc1)C(=O)N1CCCC1)c1cccs1	tim10-1 inh 46.0 | tim10-1 conf inactive
Cc1onc(-c2ccccc2)c1C(=O)Nc1cccc(OC(C)C)c1	none
COc1ccc2cc(C)c3nnc(SCC(=O)Nc4cc(OC)c(OC)cc4C(=O)O)n3c2c1	none
C=CCn1c(O)c(C2=c3ccccc3=NC2=O)c2ccccc21	none
N#C/C(=C\c1cn[nH]c1-c1ccc(Cl)cc1)C(=O)NCc1ccccc1	tim10-1 inh 43.0 | tim10-1 conf 45.9
CN1CCCN(Cc2nc(-c3cccc(C(F)(F)F)c3)no2)CC1	none
Cc1ccccc1OCC(=O)NNC(=O)C1CC(=O)N(c2ccc3c(c2)OCCO3)C1 (centres undefined)	none (no result: NALP1 inh)
CCCOc1cccc(OCCSc2nc(C)cc(=O)[nH]2)c1	none
Cc1ccc(NC(=S)NNC(=O)CSc2nnc(-c3ccc(Cl)cc3)n2C2CCCCC2)cc1	tim10-1 inh 42.5 | tim10-1 conf 35.1
COc1ccc(CCNc2cc(C)nc3c(-c4ccccc4)c(C)nn23)cc1OC	tim10-1 inh 43 | tim10-1 conf inactive
COc1ccc(N(CC(=O)NC(C)(C)C)S(=O)(=O)c2ccccc2)cc1OC	none
Cc1ccc(/C(N)=N/OC(=O)Cc2ccccc2)cc1	none
CCCn1c(N)c(C(=O)CSc2n[nH]c(-c3ccc(C)cc3)n2)c(=O)[nH]c1=O	none (no result: NALP1 inh)
Cc1ccc(C(=O)Nc2ccccc2C(=O)NCc2cccnc2)cc1	none
CCNC(=S)NNC(=O)c1cc(-c2cc(C)ccc2C)nc2ccccc12	tim10-1 inh 45 | tim10-1 conf 41
Nc1c(C(=O)NCc2ccc(F)cc2)c2nc3ccccc3nc2n1CCCN1CCOCC1	tim10-1 inh 60.2 | tim10-1 conf inactive
CCOC(=O)c1sc(=NC(=O)c2ccccc2Br)n(C)c1C	none
CCn1c(-c2cc(-c3ccc(C)c(C)c3)nc3ccccc23)n[nH]c1=S	tim10-1 inh 47.1 | tim10-1 conf 33.5
COCCNC(=O)c1c(N)n(/N=C/c2cccs2)c2nc3ccccc3nc12	tim10-1 inh 43.5 | tim10-1 conf inactive
O=C(Nc1ccc(Cl)cn1)C1C(c2ccccc2)C1(Cl)Cl (centres undefined)	tim10-1 inh 46 | tim10-1 conf 34
COc1ccc(C2CC(=O)N(CCCN(C)CCc3ccc(OC)c(OC)c3)C2)cc1 (centres undefined)	none
COc1cccc(-c2nc(=S)c3c(n2Cc2ccco2)CCCC3)c1	tim10-1 inh 42.0 | tim10-1 conf 40.1
COc1cc(CCC(=O)Nc2c(C(=O)N3CCN(c4ccccc4OC)CC3)oc3ccccc23)on1	tim10-1 inh 42.4 | tim10-1 conf inactive
CC1CCC2(CC1)NC(=O)N(CC(=O)NCCc1ccccc1)C2=O (centres undefined)	none (no result: NALP1 inh)
CC(=O)Nc1cccc(Oc2ncnc3scc(-c4ccc(C)cc4)c23)c1	tim10-1 inh 41.7 | tim10-1 conf 28.9
COc1ccc2cc(C)c3nnc(SCc4cccnc4)n3c2c1	tim10-1 inh 41 | tim10-1 conf 34
CCS(=O)(=O)c1ncc(Cl)c(C(=O)Nc2ccc(S(=O)(=O)N3CCCC(C)C3)cc2)n1 (centres undefined)	tim10-1 inh 43 | tim10-1 conf inactive
O=C(N/C(=C\c1ccccc1)C(=O)N1CCCCC1)c1ccco1	none
COc1ccccc1-c1cc(C(=O)N2CCN(c3ccccc3OC)CC2)no1	tim10-1 inh 48.4 | tim10-1 conf 32.5
O=C(NC1CCCCC1)C1CC=CCC1C(=O)OCC(Cl)=C(Cl)Cl (centres undefined)	none
O=C(OCc1ccc([N+](=O)[O-])cc1)C1CC(=O)N(CCc2ccccc2)C1 (centres undefined)	tim10-1 inh 43.3 (no result: NALP1 inh) | tim10-1 conf inactive
Cc1cc(C)c(S(=O)(=O)c2ccccc2)c(OC(=O)c2c(Cl)cc(Cl)cc2Cl)n1	tim10-1 inh 41 | tim10-1 conf 36
N/C(=N\OC(=O)Cc1ccccc1)c1cccc(Br)c1	none
CN(C)c1ccc(/C=C/c2nc3ccccc3s2)cc1	tim10-1 inh 47 | tim10-1 conf 56
COC(=O)C1CCN(C2CC(=O)N(c3cc(C)cc(C)c3)C2=O)CC1 (centres undefined)	tim10-1 inh 40.5 | tim10-1 conf 31.9
O=C(Nc1cccnc1)OC1CCCCC1	tim10-1 inh 43.0 | tim10-1 conf inactive
O=C(NC1CCN(C(=O)c2cccc([N+](=O)[O-])c2)CC1)c1ccccc1	none
O=C(Cc1cccs1)N1CCN=C1SCc1ccccc1F	none
O=C(N/N=C/c1ccc(F)cc1)c1cc(-c2ccccn2)nc2ccccc12	none (no result: NALP1 inh)
Cc1c(NC(=O)CSCc2ccco2)c(=O)n(-c2ccccc2)n1C	none
CC(C)C(C(=O)N1CCN(Cc2ccccc2)CC1)c1ccccc1 (centres undefined)	tim10-1 inh 50.2 | tim10-1 conf 34.9
O=C1c2ccccc2OCOc2ccccc21	none
O=C(c1cc(COc2ccc(F)cc2Cl)on1)N1CCN(c2cnccn2)CC1	tim10-1 inh 50 | tim10-1 conf 47
O=Cc1ccccc1Oc1nc(N2CCOCC2)nc(N2CCOCC2)n1	tim10-1 inh 45.0 | tim10-1 conf 40.6
CN(C)c1ccc(N=Cc2nc(-c3ccccc3)oc2OC(=O)c2cccc(Br)c2)cc1	none
O=C(NCCN1CCOCC1)C1(C(F)(F)F)C/C(=C\Cc2ccccc2)CCCO1 (centres undefined)	none (no result: NALP1 inh)
